Assay results published in PubChem BioAssay (EPA / NIEHS).
Some structures have more than one record in an assay (separate samples or runs), and their calls can disagree. Calls of active or inactive are those of the source. How the source made its calls: active means hit-call score of the fitted dose curve at least 0.9, where 1 is the maximum; inactive means score below 0.9.

Tested on: not listed separately
Assay: ATG_SREBP_CIS: Attagene CIS-FACTORIAL HepG2 Assay for human Sterol Regulatory Element Binding (SREBP) (AID 2282962)
Conditions: HepG2 Attagene cis-factorial SREBP reporter, mRNA; actives raise or lower the signal
Summary of the method: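 mRNA induction of transfected cis-promoter reporters in HepG2 cells, 24 h post-dose. Detection: RT-PCR with 6-FAM-labelled products, HpaI digest, capillary electrophoresis. DMSO served as negative control and baseline.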

outcome, inactive:
c1ccc2c(c1)CCC2, CC(C)(C)c1ccc(O)c(O)c1, CN(Cc1cnc2nc(N)nc(N)c2n1)c1ccc(C(=O)N[C@@H](CCC(=O)O)C(=O)O)cc1, O=C1c2ccc(O)c(O)c2C(=O)c2c(O)ccc(O)c21, Cc1ccc(C(=O)c2ccccc2)cc1, Nc1ccc(O)c(C(=O)O)c1, O=C(O)C(F)(F)OC(F)(F)C(F)(F)OC(F)(F)C(F)(F)OC(F)(F)C(F)(F)C(F)(F)C(F)(F)F, CC[N+](CC)(CC)Cc1ccccc1, O=C1Cc2ccccc2N1c1c(Cl)cccc1Cl, CN(C)c1ccc(C(=C2C=CC(=[N+](C)C)C=C2)c2ccccc2)cc1, CCCCC(CC)C(=O)OCCOCCOCCOCCOC(=O)C(CC)CCCC (configuration not stated), c1cnc2c(c1)ccc1cccnc12, C[C@]12CC[C@@H]3c4ccc(O)cc4CC[C@H]3[C@@H]1CC[C@@H]2OC(=O)CCC1CCCC1, Cc1cc(=O)oc2cc(O)ccc12, FC(OC(F)(F)C(F)(F)C(F)(F)F)C(F)(F)F (configuration not stated), COCN(COC)c1nc(N(COC)COC)nc(N(COC)COC)n1, CC=O, CCCCCCCCCCCCCCC, Cc1ccccc1C(OCCN(C)C)c1ccccc1 (configuration not stated), CC(=O)Nc1ccc(O)cc1, CC(C)CCOCCC(C)C, CCc1ccccc1O, O=P(O)(O)CCC(F)(F)C(F)(F)C(F)(F)C(F)(F)C(F)(F)C(F)(F)F, Nc1ccn([C@@H]2O[C@H](CO)[C@@H](O)C2O)c(=O)n1 (some centres not stated), CC1=NN(c2ccccc2)C(=O)C1, CC(C)C=O, Cc1ccc(S(=O)(=O)O)cc1, Cc1cc(Cc2cc(C)cc(C(C)(C)C)c2O)c(O)c(C(C)(C)C)c1, Cc1ccc(N=Nc2c(O)ccc3ccccc23)c(C)c1, O=C1OC(=O)c2cc(-c3ccc4c(c3)C(=O)OC4=O)ccc21, O=C1c2ccccc2C(=O)c2c(O)c(O)cc(O)c21, CCC(=O)O

AC50, active:
CC(C)(C)c1ccc(O)c(O)c1 57.1 µM, CCCCCCCCCCCC(=O)NCCCN(C)C 8.13 µM, CCCCc1oc2ccccc2c1C(=O)c1cc(I)c(OCCN(CC)CC)c(I)c1 19.7 µM, CN(C)c1ccc(C(=C2C=CC(=[N+](C)C)C=C2)c2ccccc2)cc1 9.9 µM, CN(C)CCOC(c1ccccc1)c1ccccc1 45.5 µM, Cc1ccccc1C(OCCN(C)C)c1ccccc1 (configuration not stated) 48.6 µM, O=C(CCCN1CCC(O)(c2ccc(Cl)cc2)CC1)c1ccc(F)cc1 5.07 µM, O=S(=O)(c1ccc(OCc2ccccc2)cc1)c1ccccc1O 22.7 µM

Target: Signal transducer and activator of transcription 3 (Homo sapiens) (UniProt P40763)
Assay: ATG_STAT3_CIS: Attagene CIS-FACTORIAL HepG2 Assay for human Signal Transducer and Activator of Transcription 3 (STAT3) (AID 2282963)
Conditions: HepG2, Attagene cis-factorial STAT3 reporter transcription; actives raise or lower the signal
Summary of the method: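 HepG2 cells transiently transfected with multiple cis-element-driven reporter units report endogenous transcription factor activity. After 24 h compound exposure, reporter mRNA is measured by RT-PCR, 6-FAM labelling, HpaI digestion and capillary electrophoresis. Fitted bidirectionally versus DMSO.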

Sequence of Signal transducer and activator of transcription 3 (Homo sapiens) (P40763 whole entry, looked up): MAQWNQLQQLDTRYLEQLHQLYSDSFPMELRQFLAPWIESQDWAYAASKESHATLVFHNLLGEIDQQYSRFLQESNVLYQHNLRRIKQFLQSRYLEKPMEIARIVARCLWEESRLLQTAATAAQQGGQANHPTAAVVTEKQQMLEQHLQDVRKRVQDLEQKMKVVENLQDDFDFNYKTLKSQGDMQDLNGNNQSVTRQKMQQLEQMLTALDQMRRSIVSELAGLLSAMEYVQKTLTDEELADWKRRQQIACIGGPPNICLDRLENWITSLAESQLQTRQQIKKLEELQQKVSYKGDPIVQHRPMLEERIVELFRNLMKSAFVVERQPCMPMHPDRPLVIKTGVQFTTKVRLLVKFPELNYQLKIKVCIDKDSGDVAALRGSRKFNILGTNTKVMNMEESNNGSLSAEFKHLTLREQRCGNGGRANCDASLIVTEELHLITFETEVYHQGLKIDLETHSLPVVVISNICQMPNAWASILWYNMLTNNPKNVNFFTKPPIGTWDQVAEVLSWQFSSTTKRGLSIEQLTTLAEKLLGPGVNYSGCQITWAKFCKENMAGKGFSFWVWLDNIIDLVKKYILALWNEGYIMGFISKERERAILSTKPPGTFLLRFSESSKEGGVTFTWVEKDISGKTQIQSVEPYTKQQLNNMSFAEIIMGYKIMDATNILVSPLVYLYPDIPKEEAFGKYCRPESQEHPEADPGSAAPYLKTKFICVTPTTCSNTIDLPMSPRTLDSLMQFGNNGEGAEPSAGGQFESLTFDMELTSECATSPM

outcome, inactive:
c1ccc2c(c1)CCC2, CC(C)(C)c1ccc(O)c(O)c1, CN(Cc1cnc2nc(N)nc(N)c2n1)c1ccc(C(=O)N[C@@H](CCC(=O)O)C(=O)O)cc1, CCCCCCCCCCCC(=O)NCCCN(C)C, O=C1c2ccc(O)c(O)c2C(=O)c2c(O)ccc(O)c21, Cc1ccc(C(=O)c2ccccc2)cc1, Nc1ccc(O)c(C(=O)O)c1, CCCCc1oc2ccccc2c1C(=O)c1cc(I)c(OCCN(CC)CC)c(I)c1, O=C(O)C(F)(F)OC(F)(F)C(F)(F)OC(F)(F)C(F)(F)OC(F)(F)C(F)(F)C(F)(F)C(F)(F)F, CC[N+](CC)(CC)Cc1ccccc1, O=C1Cc2ccccc2N1c1c(Cl)cccc1Cl, CN(C)c1ccc(C(=C2C=CC(=[N+](C)C)C=C2)c2ccccc2)cc1, CCCCC(CC)C(=O)OCCOCCOCCOCCOC(=O)C(CC)CCCC (configuration not stated), c1cnc2c(c1)ccc1cccnc12, CN(C)CCOC(c1ccccc1)c1ccccc1, C[C@]12CC[C@@H]3c4ccc(O)cc4CC[C@H]3[C@@H]1CC[C@@H]2OC(=O)CCC1CCCC1, Cc1cc(=O)oc2cc(O)ccc12, FC(OC(F)(F)C(F)(F)C(F)(F)F)C(F)(F)F (configuration not stated), COCN(COC)c1nc(N(COC)COC)nc(N(COC)COC)n1, CC=O, CCCCCCCCCCCCCCC, Cc1ccccc1C(OCCN(C)C)c1ccccc1 (configuration not stated), CC(=O)Nc1ccc(O)cc1, CC(C)CCOCCC(C)C, CCc1ccccc1O, O=P(O)(O)CCC(F)(F)C(F)(F)C(F)(F)C(F)(F)C(F)(F)C(F)(F)F, Nc1ccn([C@@H]2O[C@H](CO)[C@@H](O)C2O)c(=O)n1 (some centres not stated), CC1=NN(c2ccccc2)C(=O)C1, O=S(=O)(c1ccc(OCc2ccccc2)cc1)c1ccccc1O, CC(C)C=O, Cc1ccc(S(=O)(=O)O)cc1, Cc1ccc(N=Nc2c(O)ccc3ccccc23)c(C)c1, O=C1OC(=O)c2cc(-c3ccc4c(c3)C(=O)OC4=O)ccc21, O=C1c2ccccc2C(=O)c2c(O)c(O)cc(O)c21, CCC(=O)O

AC50, active:
O=C(CCCN1CCC(O)(c2ccc(Cl)cc2)CC1)c1ccc(F)cc1 59.5 µM, Cc1cc(Cc2cc(C)cc(C(C)(C)C)c2O)c(O)c(C(C)(C)C)c1 160 µM
